Laboratory results as given in PubChem BioAssay (NCI).
Values joined by “and” are separate entries in the source; they are usually repeats but may differ in a detail not shown here. Equal values may be shown once. Compounds without any hit were thinned out: in the full panel of roughly 83,000, 20% have a hit.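 Each cell line was grown in a 96-well plate and treated with one concentration of compound for 48 hours. Values below 10 were considered active.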 Active and inactive are the calls of the source.

What was measured:
Experiment in all cases: NCI-60 one-dose screen, 48 h (100 = growth as untreated, 0 = no growth, -100 = all killed)
Details in all cases: 10 µM unless noted
SK-MEL-2 melanoma = system: SK-MEL-2 melanoma
EKVX NSCLC = system: EKVX NSCLC
SN12C renal = system: SN12C renal
UO-31 renal = system: UO-31 renal
TK-10 renal = system: TK-10 renal
ACHN renal = system: ACHN renal
CAKI-1 renal = system: CAKI-1 renal
A498 renal = system: A498 renal
HL-60(TB) leukemia = system: HL-60(TB) leukemia
CCRF-CEM leukemia = system: CCRF-CEM leukemia
MOLT-4 leukemia = system: MOLT-4 leukemia
SR leukemia = system: SR leukemia
RPMI-8226 leukemia = system: RPMI-8226 leukemia
OVCAR-8 ovarian = system: OVCAR-8 ovarian
OVCAR-5 ovarian = system: OVCAR-5 ovarian
SK-OV-3 ovarian = system: SK-OV-3 ovarian
IGROV1 ovarian = system: IGROV1 ovarian
OVCAR-3 ovarian = system: OVCAR-3 ovarian
HS 578T breast = system: HS 578T breast
OVCAR-4 ovarian = system: OVCAR-4 ovarian

Measured: growth

CC[C@H](C)[C@H](NC(=O)c1cnccn1)C(=O)N(C)[C@H](C[C@@H](OC(C)=O)c1nc(C(=O)N[C@@H](Cc2ccccc2)C[C@H](C)C(=O)OC)cs1)C(C)C
inactive: SK-MEL-2 melanoma 31.3% | EKVX NSCLC 43.9% | SN12C renal 43.6% | UO-31 renal 40.7% | TK-10 renal 48.2% | ACHN renal 45.3% | CAKI-1 renal 29.4% | CCRF-CEM leukemia 12% | MOLT-4 leukemia 17.9% | SR leukemia 15.9% | RPMI-8226 leukemia 22.5% | OVCAR-8 ovarian 15.2% | OVCAR-5 ovarian 42.4% | SK-OV-3 ovarian 20.6% | IGROV1 ovarian 32% | HS 578T breast 11.9%
active: A498 renal -7.33% | HL-60(TB) leukemia -43.7% | OVCAR-3 ovarian -10.2%

C[C@]12CC[C@H]3[C@@H](CC=C4c5nc(N)sc5CC[C@@]43C)[C@@H]1CC[C@@H]2O
inactive: SK-MEL-2 melanoma 98% | EKVX NSCLC 101% | SN12C renal 93.8% | UO-31 renal 96.3% | TK-10 renal 102% | ACHN renal 106% | CAKI-1 renal 91.7% | A498 renal 86% | HL-60(TB) leukemia 87.8% | CCRF-CEM leukemia 91.2% | SR leukemia 91.6% | RPMI-8226 leukemia 103% | OVCAR-8 ovarian 99.5% | OVCAR-5 ovarian 107% | OVCAR-4 ovarian 95.7% | SK-OV-3 ovarian 103% | IGROV1 ovarian 114% | OVCAR-3 ovarian 99.6% | HS 578T breast 105%

O=C1NC(=O)C(=C/C=C/c2ccccc2)C(=O)N1
active: SN12C renal -10.6% | UO-31 renal -64.3% | ACHN renal 2.5% | CAKI-1 renal -12.7% | HL-60(TB) leukemia -5.93% | CCRF-CEM leukemia -7.03% | MOLT-4 leukemia 4.09% | RPMI-8226 leukemia -20.4% | OVCAR-8 ovarian -3.62% | IGROV1 ovarian 7.61%
inactive: SK-MEL-2 melanoma 74.2% | EKVX NSCLC 84.1% | TK-10 renal 14.8% | A498 renal 106% | OVCAR-5 ovarian 37% | OVCAR-4 ovarian 26.8% | SK-OV-3 ovarian 62.9% | OVCAR-3 ovarian 11.8% | HS 578T breast 39.4%

CCOC(=O)P(=O)(OCC)OCC
inactive: SK-MEL-2 melanoma 113% | EKVX NSCLC 124% | SN12C renal 101% | UO-31 renal 92.3% | TK-10 renal 107% | ACHN renal 105% | CAKI-1 renal 119% | A498 renal 102% | HL-60(TB) leukemia 113% | CCRF-CEM leukemia 118% | MOLT-4 leukemia 100% | SR leukemia 92.5% | RPMI-8226 leukemia 112% | OVCAR-8 ovarian 101% | OVCAR-5 ovarian 112% | SK-OV-3 ovarian 98.3% | IGROV1 ovarian 89.5% | OVCAR-3 ovarian 113% | HS 578T breast 109%

CCC1CCC(=O)O1 (configuration not stated)
inactive: SK-MEL-2 melanoma 94.8% and 114% | EKVX NSCLC 111% | SN12C renal 108% and 109% | UO-31 renal 85.5% and 95% | TK-10 renal 105% and 109% | ACHN renal 105% and 109% | CAKI-1 renal 104% | A498 renal 96.5% and 98.6% | HL-60(TB) leukemia 78% and 109% | CCRF-CEM leukemia 116% | MOLT-4 leukemia 98.3% and 116% | RPMI-8226 leukemia 104% and 114% | OVCAR-8 ovarian 109% and 118% | OVCAR-5 ovarian 106% and 111% | OVCAR-4 ovarian 96.6% and 112% | SK-OV-3 ovarian 95.2% and 119% | IGROV1 ovarian 105% and 110% | OVCAR-3 ovarian 108% and 110% | HS 578T breast 106% and 108%

CCC1(NC(=O)c2cc(F)c(F)c(F)c2F)C(=O)NC(=O)N(C(C)C)C1=O (configuration not stated)
active: HL-60(TB) leukemia -22.6% | SR leukemia -18.6% | IGROV1 ovarian -56.8%
inactive: SK-MEL-2 melanoma 68.4% | EKVX NSCLC 93.1% | SN12C renal 81.7% | UO-31 renal 68.2% | TK-10 renal 123% | ACHN renal 96.6% | CAKI-1 renal 93.6% | A498 renal 98.2% | CCRF-CEM leukemia 87.3% | RPMI-8226 leukemia 107% | OVCAR-8 ovarian 79.4% | OVCAR-5 ovarian 109% | OVCAR-4 ovarian 84.6% | SK-OV-3 ovarian 150% | OVCAR-3 ovarian 138% | HS 578T breast 28.3%

CCCCCCCCCCCCCCCCCC1OCC(COC(=O)O[C@@H](C(=O)O[C@H]2C[C@@]3(O)[C@@H](OC(=O)c4ccccc4)[C@@H]4[C@]5(OC(C)=O)CO[C@@H]5C[C@H](O)[C@@]4(C)C(=O)[C@H](OC(C)=O)C(=C2C)C3(C)C)[C@@H](NC(=O)c2ccccc2)c2ccccc2)O1 (some centres not stated)
inactive: SK-MEL-2 melanoma 59.5% | EKVX NSCLC 77.5% | SN12C renal 44.8% | UO-31 renal 107% | TK-10 renal 102% | ACHN renal 96.6% | CAKI-1 renal 82.8% | A498 renal 46% | CCRF-CEM leukemia 18.5% | MOLT-4 leukemia 43.6% | SR leukemia 18% | OVCAR-8 ovarian 48.9% | OVCAR-5 ovarian 55.5% | OVCAR-4 ovarian 67.4% | SK-OV-3 ovarian 49.5% | OVCAR-3 ovarian 15.7% | HS 578T breast 28.9%
active: HL-60(TB) leukemia 4.84% | RPMI-8226 leukemia 4.08%

CN1CCc2cc3c(cc2C1O)OCO3 (configuration not stated)
inactive: SK-MEL-2 melanoma 76.1% and 108% | EKVX NSCLC 107% and 92.8% | SN12C renal 112% and 99.6% | UO-31 renal 101% and 82.7% | TK-10 renal 112% and 111% | ACHN renal 100% and 101% | CAKI-1 renal 87.5% and 95.4% | A498 renal 121% and 98% | HL-60(TB) leukemia 99.7% | CCRF-CEM leukemia 86.8% and 103% | MOLT-4 leukemia 111% | SR leukemia 101% | RPMI-8226 leukemia 94.4% | OVCAR-8 ovarian 102% and 109% | OVCAR-5 ovarian 94.6% and 94.1% | OVCAR-4 ovarian 108% | SK-OV-3 ovarian 97.9% and 105% | OVCAR-3 ovarian 17.1% and 105% | HS 578T breast 55.3% and 103%

C[C@]12CCC(=O)C[C@@H]1CC[C@@H]1[C@@H]2CC[C@]2(C)[C@@H](OC(=O)N(CCCl)N=O)CC[C@@H]12
inactive: SK-MEL-2 melanoma 17.7% | EKVX NSCLC 69.9% | SN12C renal 24% | UO-31 renal 25.4% | TK-10 renal 32.9% | A498 renal 43.5% | CCRF-CEM leukemia 14.7% | MOLT-4 leukemia 13.3% | RPMI-8226 leukemia 17.4% | OVCAR-8 ovarian 27.8% | OVCAR-5 ovarian 42.6% | OVCAR-4 ovarian 72.6% | SK-OV-3 ovarian 16.1% | OVCAR-3 ovarian 49.5% | HS 578T breast 35.7%
active: ACHN renal 9.18% | CAKI-1 renal 5.32% | HL-60(TB) leukemia -10.5% | IGROV1 ovarian -29.7%

CC1=CC(=Nc2ccc(N(CCCl)CCCl)cc2)C=C(C)C1=O
inactive: EKVX NSCLC 70.6% | SN12C renal 20.4% | A498 renal 69.8% | OVCAR-8 ovarian 18.7% | OVCAR-5 ovarian 35% | SK-OV-3 ovarian 49.9% | IGROV1 ovarian 21% | HS 578T breast 26.7%
active: SK-MEL-2 melanoma -8.46% | UO-31 renal -13.7% | TK-10 renal 9.98% | ACHN renal -1.94% | CAKI-1 renal -44.9% | HL-60(TB) leukemia -7.43% | CCRF-CEM leukemia -6.58% | MOLT-4 leukemia -21.2% | SR leukemia -2.28% | RPMI-8226 leukemia 9.64% | OVCAR-3 ovarian -62.5%

CC1OC(=O)C(C(C)C)NC(=O)C(C(C)C)OC(=O)C(C(C)C)NC(=O)C(C)OC(=O)C(C(C)C)NC(=O)C(C(C)C)OC(=O)C(C(C)C)NC(=O)C(C)OC(=O)C(C(C)C)NC(=O)C(C(C)C)OC(=O)C(C(C)C)NC1=O (configuration not stated)
inactive: TK-10 renal 24.6%
active: SK-MEL-2 melanoma -22.4% | EKVX NSCLC -23.9% | SN12C renal 3.04% | UO-31 renal 6.58% | ACHN renal -16.5% | CAKI-1 renal -5.02% | A498 renal -53.2% | HL-60(TB) leukemia -44.6% | CCRF-CEM leukemia -20.1% | MOLT-4 leukemia -26.4% | SR leukemia -14.6% | RPMI-8226 leukemia -23.2% | OVCAR-5 ovarian -39.6% | OVCAR-4 ovarian -17% | SK-OV-3 ovarian -13.3% | IGROV1 ovarian -25% | OVCAR-3 ovarian -18.9% | HS 578T breast -63.9%

C#COc1cccc(Nc2ncnc3cc(NC(=O)CF)ccc23)c1
active: CCRF-CEM leukemia -7.49% [6.25 µM]
inactive: SK-MEL-2 melanoma 21.6% [6.25 µM] | EKVX NSCLC 67.8% [6.25 µM] | SN12C renal 54.7% [6.25 µM] | UO-31 renal 60.9% [6.25 µM] | TK-10 renal 60.7% [6.25 µM] | ACHN renal 48.3% [6.25 µM] | CAKI-1 renal 45.5% [6.25 µM] | A498 renal 75.3% [6.25 µM] | HL-60(TB) leukemia 54.5% [6.25 µM] | SR leukemia 20.9% [6.25 µM] | RPMI-8226 leukemia 62.4% [6.25 µM] | OVCAR-8 ovarian 42.5% [6.25 µM] | OVCAR-5 ovarian 87.2% [6.25 µM] | OVCAR-4 ovarian 75% [6.25 µM] | SK-OV-3 ovarian 34.8% [6.25 µM] | IGROV1 ovarian 52.4% [6.25 µM] | OVCAR-3 ovarian 12% [6.25 µM] | HS 578T breast 44.2% [6.25 µM]

C[Se]/C=C1/C(=O)N(c2c(Cl)cccc2Cl)c2ccccc21
active: SN12C renal -35.7% | UO-31 renal -96.5% | CAKI-1 renal 2.44% | HL-60(TB) leukemia -39.7% | SR leukemia 2.07% | RPMI-8226 leukemia 2.93% | OVCAR-8 ovarian -15.2%
inactive: SK-MEL-2 melanoma 51.1% | EKVX NSCLC 24% | TK-10 renal 11.6% | ACHN renal 30.1% | A498 renal 11.5% | CCRF-CEM leukemia 10.2% | MOLT-4 leukemia 10.2% | OVCAR-5 ovarian 28.7% | SK-OV-3 ovarian 61.5% | IGROV1 ovarian 44.7% | OVCAR-3 ovarian 20.3% | HS 578T breast 13%
